Screening data deposited in PubChem BioAssay by several laboratories.
M1 ag parental = M1 agonist counterscreen hit in parental CHO-K1 cells; Fluo-8 calcium fluorescence; scaled to maximal ATP response, vehicle zero; activation, % at 3 µM; hit rate 0.48% among 360,000; AID 602248; in the data active means activation above about 15%;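 further: untransfected CHO-K1 host cells lacking M1 receptor as counterscreen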
TMEM16A act = activators or potentiators of mouse TMEM16A chloride channel; Q8BHY3; HEK293 TMEM16A/YFP-H148Q/I152L, iodide quench fluorescence; stronger effect = lower value; B-score at 10 µM; hit rate 0.3% among 340,000; AID 623877;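 active means fluorescence-ratio B-score plate-corrected deviation score at least 3 library SD below zero, with starting fluorescence score within 5 deviations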;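 further: channel opened by trigger with iodide after compound preincubation; score built on the fluorescence ratio of max minus min over baseline; more negative score means more quench and so TMEM16A activation or potentiation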
TMEM16A inh = mouse TMEM16A channel inhibition, primary screen | Q8BHY3 | HEK293 TMEM16A/YFP iodide influx fluorescence, ionomycin | normalized B-score (activity score, 25-100; higher = stronger inhibition) at 10 µM | hit rate 1.2% among 310,000 | AID 588511;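 active means ratio plate-corrected score three or more library SD toward inhibition, starting fluorescence score within five deviations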;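 further: score derived from kinetic fluorescence span divided by baseline fluorescence per well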
M1 PAM parental = counter-screen for M1 PAMs: effect in parental CHO-K1 cells | ATP EC20, Fluo-8 calcium fluorescence; 0% at ATP EC20, 100% at ATP max | activation, % at 3 µM | hit rate 0.02% among 360,000;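 active means activation above the run cutoff, the mean activation of all test compounds plus 3 SD, cut at about 40% in these data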;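 further: peak over basal fluorescence ratio in a 140 s read after ATP addition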
NTR1 ag = agonists of human neurotensin receptor NTR1. NTR1-U2OS beta-arrestin-GFP spot imaging, agonist mode. P30989. hit rate 0.17% among 330,000. activation, % at 20 µM. AID 493036;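 active means activation at or above 40% of the spot to cytoplasm intensity ratio, with at least 20 cells analyzed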;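 further: 0% = DMSO without peptide and 100% = 100 nM NTR1 peptide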
CHO-K1 Ca antag = nonselective inhibitor or artifact in parental CHO-K1 cells; ATP-induced calcium, Fluo-8 fluorescence; inhibition, % at 3 µM; hit rate 0.6% among 360,000;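 active means inhibition above a per-plate cutoff, the plate's mean sample inhibition plus 3 SD, cut at about 24% in these data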;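 further: 0% = DMSO plus EC80 ATP and 100% = DMSO alone without ATP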
TMEM16A reconf = reconfirmed blocker of mouse TMEM16A calcium-activated chloride channel; shares compounds with TMEM16A inh; HEK293 TMEM16A/YFP-H148Q, iodide quench fluorescence; ionomycin added to raise cell calcium; inhibition, % at 10 µM; hit rate 39% among 2,300; AID 652189;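 active means mean duplicate percent inhibition, scaled so buffer wells are 0 and the reference blocker 100, over three buffer SD above buffer mean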
HEK293 Ca mobil = counter-screen for TMEM16A inhibitors: effect on calcium mobilization; shares compounds with TMEM16A inh; TMEM16A/YFP HEK293, Fluo4 calcium mobilization; calcium response (% of ionomycin), % at 10 µM; hit rate 2% among 2,300; AID 652231;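 active means duplicate-averaged calcium signal over 20% of the ionomycin maximum, relative to buffer baseline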;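 further: each well's signal is peak minus trough fluorescence divided by its pre-addition baseline; 0% = buffer wells and 100% = ionomycin wells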
YFP-HEK293 quench = acts in parental YFP-HEK293 cells lacking TMEM16A, counter-screen; shares compounds with TMEM16A inh; iodide YFP quench, ionomycin; YFP ratio F(max-min)/F0 at 10 µM; 2,300 tested, under 10 active;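 active means yellow fluorescent protein signal ratio exceeding the buffer control mean by over 5 SD of those controls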;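 further: ratio is mean of duplicate wells from kinetic YFP trace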
ClC-1 inh = selectivity of TMEM16A inhibitors: inhibition of rat ClC-1 chloride channel. ratio percent, % at 10 µM. CHO ClC-1-YFP, iodide influx fluorescence quench; iodide control reads 0, buffer control 100. AID 652236. 2,300 tested, under 10 active. shares compounds with TMEM16A inh;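 active means duplicate-mean ratio percent above the mean of iodide-only control wells, which defines zero, plus 5 of their SD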;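 further: higher percent means stronger block of ClC-1 iodide influx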
Target sequence (P35524 whole entry, looked up): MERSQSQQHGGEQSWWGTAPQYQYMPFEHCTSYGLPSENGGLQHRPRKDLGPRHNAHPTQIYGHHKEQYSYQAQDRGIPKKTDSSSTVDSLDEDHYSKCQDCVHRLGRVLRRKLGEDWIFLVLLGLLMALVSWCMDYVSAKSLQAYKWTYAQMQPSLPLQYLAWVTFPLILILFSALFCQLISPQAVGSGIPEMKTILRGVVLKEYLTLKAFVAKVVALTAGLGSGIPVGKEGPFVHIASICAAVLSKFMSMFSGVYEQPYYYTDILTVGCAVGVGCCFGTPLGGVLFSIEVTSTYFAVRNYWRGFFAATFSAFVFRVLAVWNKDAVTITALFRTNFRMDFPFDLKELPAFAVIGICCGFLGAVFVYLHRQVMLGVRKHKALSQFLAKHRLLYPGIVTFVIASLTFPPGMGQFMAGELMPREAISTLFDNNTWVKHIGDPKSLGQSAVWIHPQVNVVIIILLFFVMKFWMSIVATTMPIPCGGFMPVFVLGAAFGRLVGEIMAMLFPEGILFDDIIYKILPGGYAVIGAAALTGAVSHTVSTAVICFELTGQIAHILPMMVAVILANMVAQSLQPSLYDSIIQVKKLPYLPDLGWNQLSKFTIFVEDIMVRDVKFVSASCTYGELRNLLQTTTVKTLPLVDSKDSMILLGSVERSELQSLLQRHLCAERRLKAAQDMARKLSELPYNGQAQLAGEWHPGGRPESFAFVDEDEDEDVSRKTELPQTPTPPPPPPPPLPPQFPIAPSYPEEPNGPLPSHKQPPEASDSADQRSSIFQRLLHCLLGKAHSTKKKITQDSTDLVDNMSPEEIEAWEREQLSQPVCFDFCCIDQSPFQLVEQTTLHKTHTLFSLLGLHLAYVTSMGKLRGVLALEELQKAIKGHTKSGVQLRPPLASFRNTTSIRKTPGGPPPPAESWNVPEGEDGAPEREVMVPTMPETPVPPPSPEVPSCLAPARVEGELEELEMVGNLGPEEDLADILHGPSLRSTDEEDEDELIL
The depositor's hits bear a star; i = inactive; · = no result given. Rows were chosen to be rich in hits. Some 2.2% of all compounds tested hit in one or more screens of this group.

SMILES	M1 ag parental	TMEM16A act	TMEM16A inh	M1 PAM parental	NTR1 ag	CHO-K1 Ca antag	TMEM16A reconf	HEK293 Ca mobil	YFP-HEK293 quench	ClC-1 inh
CNC(=O)C1CCC(=O)N1Cc1c[nH]c2ccccc12 (stereo not given)	0.1	·	·	2.5	·	11.3	·	·	·	·
Cc1ccc(S(=O)(=O)N2CCN(c3ncnc4sccc34)CC2)cc1C	12.1	i	·	3.0	0.7	6.2	·	·	·	·
CCc1c(C(=O)Nc2ccc(OC)cc2)[nH]c(C)c1C(C)=O	1.9	i	25*	8.1	0.0	5.2	i	i	-0.957	-7.5
CCOC(=O)[C@]12CCC=C1N(Cc1ccc(Cl)cc1Cl)C(=O)[C@H](CC(=O)NCc1cccs1)C2	1.0	·	·	19.9	·	-18.1	·	·	·	·
CC1(c2nnnn2Cc2ccccc2)CCC(=O)N1CCc1ccccc1F (stereo not given)	0.1	·	·	6.1	·	-5.6	·	·	·	·
COC(=O)C1=CN(Cc2ccccc2)C=C(C(=O)OC)C1c1cc(F)ccc1F	-0.1	i	i	6.9	2.1	-20.3	i	i	-1.1	-6.5
CCOC(=O)[C@@H](NC(=O)/C=C/[C@H]1O[C@@H](n2cc(C)c(=O)[nH]c2=O)C[C@@H]1O)C(C)C	0.4	·	·	15.9	·	-21.4	·	·	·	·
CC1(C(=O)NS(=O)(=O)C2CC2)CCN(C(=O)COc2ccc(Cl)cc2Cl)C1 (stereo not given)	-0.2	·	·	8.0	·	-1.5	·	·	·	·
CC(NC(=O)Nc1cccc(Cl)c1)C(c1cccs1)N1CCCC1 (stereo not given)	14.0	i	i	8.6	1.2	4.7	·	·	·	·
O=S(=O)(c1ccc2c(c1)OCCO2)N1CCC(O)(c2ccc(Cl)cc2)CC1	2.4	i	100*	5.9	1.0	-16.8	i	i	-1.05	-0.5
CC(C)(C)[C@H]1COC(=O)[C@H](Cc2ccc(F)cc2)CC/C=C/C[C@@H](CC(=O)N[C@H](CO)Cc2ccccc2)C(=O)N1	0.1	i	·	-7.3	1.5	-4.1	·	·	·	·
c1ccc2c(c1)OCC(CNCC1COc3ccccc3O1)O2 (stereo not given)	1.1	i	i	13.4	-0.6	0.8	·	·	·	·
O=C1Nc2c(ccc(Cl)c2Cl)C(=O)C1(F)c1ccccc1 (stereo not given)	2.7	i	i	16.9	5.2	-1.0	·	·	·	·
O=S(=O)(NCC(c1ccco1)N1CCc2ccccc2C1)c1ccc(F)cc1 (stereo not given)	-0.3	i	25*	-12.9	0.0	-6.4	36.5%*	i	-0.934	-27.5
O=C(NCc1ccccc1Cl)c1[nH]c(C(F)(F)F)nc1-c1ccccc1	7.2	·	·	-5.5	·	-4.8	·	·	·	·
Cc1ccc(S(=O)(=O)NCC(C)n2nc(C)cc2C)cc1 (stereo not given)	0.1	i	i	-3.3	-0.2	6.6	·	·	·	·
COc1ccc(CCNc2ncnc3sccc23)cc1OC	17.4*	-7.81*	100*	-4.5	0.2	33.5*	23.5%*	i	-0.776	-29.0
Cc1ccc(Cl)cc1NC(=O)CC(O)(C(F)(F)F)C(F)(F)F	10.8	i	100*	3.1	2.1	2.8	42.5%*	i	-0.946	-18.0
Cc1cccc(N2CCN(C(=O)CN3CCOc4ccccc43)CC2C)c1 (stereo not given)	1.4	i	25*	16.6	-2.8	0.3	i	i	-1.05	-12.0
CC(Sc1nnc(C(C)Oc2ccccc2F)o1)C(=O)NCc1ccc2c(c1)OCO2 (stereo not given)	-0.4	i	·	-12.1	-1.7	-6.2	·	·	·	·
COc1cccc(C(O)c2nc(-c3ccc(N(C)C)cc3)cs2)c1 (stereo not given)	8.6	·	·	-5.9	·	17.5	·	·	·	·
CCc1ccc(S(=O)(=O)/N=C2\C=C(Nc3ccc(C(=O)O)cc3)C(=O)c3ccccc32)cc1	0.6	i	100*	6.1	3.3	4.7	23.0%*	i	-0.768	-8.5
CC(C)(C)c1ccc(S(=O)(=O)/N=C2\C=C(NS(=O)(=O)c3ccccc3)C(=O)c3ccccc32)cc1	-0.3	i	100*	23.0	3.5	-30.5	87.5%*	i	-0.946	-21.0
CCCCn1c(CN2CCN(c3cccc(Cl)c3)CC2)nc2c1c(=O)n(C)c(=O)n2C	0.3	i	25*	19.0	18.3	-0.5	i	i	-1.13	-12.0
CCNC(=S)NNC(=O)c1cc(-c2cccnc2)nc2ccccc12	0.3	i	i	7.3	0.3	-6.5	·	·	·	·
SMILES	M1 ag parental	TMEM16A act	TMEM16A inh	M1 PAM parental	NTR1 ag	CHO-K1 Ca antag	TMEM16A reconf	HEK293 Ca mobil	YFP-HEK293 quench	ClC-1 inh
Cc1cccc(OCC(=O)Nc2nc3ccc([N+](=O)[O-])cc3s2)c1	3.0	i	25*	16.5	-0.7	-22.2	i	i	-0.962	2.0
C=CCNC(=O)c1onc(CSc2ccc(C(C)C)cc2)c1C(=O)O	0.4	i	25*	4.0	-1.6	-1.2	i	i	-1.02	-16.5
CCOc1ccc(N(Cc2nnc3n2CCCCC3)C(=O)Nc2cccc(C)c2)cc1	0.6	i	i	24.3	0.2	-17.6	i	i	-0.957	-1.5
Cn1c(SCC(=O)Nc2ccc3c(c2)OCCO3)nnc1-c1ccco1	-0.2	i	100*	-7.8	0.6	0.0	i	i	-1.01	-22.0
O=C(CCl)NCc1c(Cl)cccc1-n1cccc1	-0.1	i	25*	4.1	-0.1	-20.7	i	i	-0.871	0.5
CCc1cc(C(=O)Cc2ccc(F)cc2)c(O)cc1O	3.1	i	100*	9.1	3.4	-6.4	68.5%*	i	-0.821	-10.5
COC(=O)CCCCCN1C(=O)NC(c2ccccc2)C(C(=O)OCc2ccccc2)=C1C (stereo not given)	-1.0	i	25*	-7.9	9.3	5.8	16.0%*	i	-1.14	-14.0
CCOC(=O)C(=O)/C(C#N)=C/Nc1ccc(F)cc1	-0.1	i	i	15.6	0.3	-5.1	·	·	·	·
Cc1csc2c(N3CCN(C(=O)c4ccc(C(C)(C)C)cc4)CC3)ncnc12	11.6	i	100*	-27.3	4.6	22.4	36.5%*	i	-1.11	-28.0
COc1ccc(/C=N/Nc2nnc(Cc3ccccc3)c(=O)[nH]2)cc1	0.6	i	i	20.0	0.0	-10.0	i	i	-0.357	-3.5
Cc1ccc(CNC(=O)[C@H](C)N2C(=O)N3CCc4c([nH]c5ccccc45)[C@@]3(C)C2=O)cc1	1.4	i	i	12.6	9.1	-8.3	·	·	·	·
